Out of some 44,000 compounds screened, about 340 (0.77%) were called active. Where a call stands in place of a potency, no number is given. About 5% were inconclusive and are not listed. Calls follow the shape of the dose curve; as a rule, active = well fitted inhibition curve with a large enough effect; inconclusive = small, poorly fitted or top-dose-only effect; inactive = flat fitted curve, though single readings scatter. Only a selection was taken, and actives are over-represented in it overall.
Potency is read from the fitted curve at half-maximal effect.

This assay can be described thus: Acumen qHTS Assay for Inhibitors of the mTORC1 Signaling Pathway in MEF (Tsc2-/-, p53-/-) Cells: Sytravon. Also: nearly all actives have a fitted effect of over 50% in size. Particulars: phospho-rpS6 immunofluorescence/PI, 24 h; series mostly up to 38.3 µM. The source says:
NIH Molecular Libraries Probe Production Centers Network [MLPCN] NIH Chemical Genomics Center [NCGC] MLPCN Grant: NS059428-01 Assay Submitter (PI): Blenis, John; Hoffman, Greg; Harvard University NCGC Assay Overview: The mammalian target of rapamycin (mTOR) is an intracellular serine/threonine kinase Aberrant regulation of mTOR signaling plays a causative role in a number of human diseases, including cancer, benign tumors such as lymphangioleiomyomatosis (LAM) and Tuberous Sclerosis Complex (TSC), and metabolic diseases such as diabetes and obesity. This project aims to identify inhibitors of ribosomal protein S6 (rpS6) phosphorylation. The phosphorylation of rpS6 is a key event downstream of mTOR activation. The assay uses a phospho-specific antibody of phospho-rpS6 to detect inhibitors of mTOR activation. Mutations in the Tsc1 and Tsc2 genes are the underlying genetic lesions responsible for TSC, causing constitutive activation of the mTORC1 pathway and leading to profound effects on cell metabolism. Aberrant metabolism in cancer has recently received significant attention as a target to develop therapeutic agents in the treatment of cancer.1 As Tsc2-/- cells have lost the ability to respond to energy and growth factor deprivation, these cells are unable to properly down regulate cellular biosynthetic processes in response to metabolic stress, and are thus extremely sensitive to glucose deprivation-induced death.2 A central goal of this project is to explore the unique cell survival and metabolic properties of cells with Tsc1 or Tsc2 by screening for compounds that selectively target the Tsc2-/- MEFs by screening both Tsc2-/- and WT MEF cell lines. We hope to better understand these aspects of TSC physiology in order to exploit them for therapeutic benefit.
NCGC Acumen Assay Protocol Summary: For quantitative high throughput analysis of mTORC1 signaling, we developed a cell-based assay for immuno-fluorescence based detection of rpS6 phosphorylation on the Acumen Explorer that will be used a platform for the primary small molecule screen. Mouse embryonic fibroblasts (MEFs) are cultured in 1536-well plates using DMEM + 10% FBS. Twenty-four hrs after plating, test compounds (solubilized in DMSO) are delivered and incubated with the cells for 24 hrs at 37 degree Celsius. Following the incubation, media with compound is aspirated and the cells are fixed in 4% paraformaldehyde (PFA) containing PBS + 0.2% TX-100. Next, PFA is aspirated, cells are washed two times with PBS plus 0.2% TX-100 and the cells are blocked for 1 hr at room temperature (blocking buffer: LiCOR Blocking Buffer plus 0.2% TX-100). […] Cells are washed two times with PBS plus 0.2% TX-100, and stained with 10 uM propidium iodide (PI) for 20-25 minutes for cell number measurement (1:500 dilution of Hoescht staining is also added for IN Cell imaging). The plates are scanned on the Acumen Explorer laser scanning instrument (TTP Labtech) using the 488nm laser for simultaneous excitation of the Alexa-488 and PI. […] The normalized phospho-S6 staining is calculated as the ratio of the integrated Alexa 488 intensity divided by the integrated PI intensity for the single concentration rapamycin control (7.5 nM) and DMSO columns. […] Inhibition of the pathway is defined based on the normalized phospho-S6 intensity in rapamycin treated cells. Active cells are defined as those with a normalized phospho-S6 staining above this threshold, and each treatment is reported as the % positive cells in the well, where thresholds are defined by selecting wells with the highest and lowest signal and differentiating between the % non-active and % active populations. In addition to the pathway specific phospho-S6 endpoint, the number of PI stained cells from the Acumen is recorded as a measure of cell viability. The primary screen was performed with a MEF cell line in a defined genetic background, Tsc2-/-, p53-/- cell line stably transfected with an empty vector control (Tsc2-/- MEF).
In general terms: In qHTS, concentration-response curves come from the screen itself.
Turning to `COc1cc(OC)c(NC(=O)N2CC3CCCN3c3ccccc32)cc1Cl` (stereo unspecified), the Potency entry is “inactive”.
Then `O=C(CCSCc1ccccc1F)N1CCN(c2ccc(Cl)cc2)CC1`, with “inactive”; and `COCCNC(=O)CSc1nc(-c2ccccc2)[nH]c1-c1ccc(C)cc1`, with “inactive”; and `CCc1cccc(NC(=O)Cn2nc(CC)n3c(cc4cc(C)ccc43)c2=O)c1`, with “inactive”.
With `CCOc1ccc(CNCc2c(C(=O)O)c(C)n(Cc3cccc(OC)c3)c2C)cc1OC`, the Potency result is “inactive”.
As for `Cc1cccc(N2CCN(C3=C(c4ccccc4)C(=O)c4ccccc43)CC2)c1C`, the Potency entry is “inactive”.
Then `COC(=O)c1ccccc1NC(=O)Cn1c(=O)cc(C)c2c(C)nn(-c3cccc(Cl)c3C)c21`, with “inactive”.
Next, `CCOc1ccccc1NC(=O)C1=C(C)Nc2ncnn2C1c1ccc(NC(C)=O)cc1` (stereo unspecified): “inactive”; `O=C(NCc1ccccc1)c1cc(-c2cccc(Cl)c2)on1`: “inactive”; `CC(C)CCN(C(=O)Nc1ccc(Cl)c(Cl)c1)C(C)c1cccs1` (stereo unspecified): “inactive”.
Then `COc1ccc(CNc2nc(-c3ccc(Cl)cc3)nn2C(=O)c2ccccc2)cc1`, with “inactive”; and `COc1ccccc1NC(=O)c1cc(S(=O)(=O)NCCc2ccccc2)ccc1F`, with “inactive”.
For the molecule `CCOc1ccc(C2C(C(=O)Nc3ccc(Cl)cc3)=C(C)Nc3nc(C(F)(F)F)nn32)cc1` (stereo unspecified), the Potency was 5.85 µM (active).
With `CCc1ccc(CNC(=O)C2CCN(c3nn4cc(-c5ccc(F)cc5)nc4s3)CC2)cc1`, the Potency result was “inactive”.
Next, `COc1ccc(Cc2nc3ccc(C(=O)NCc4ccc(OC)cc4OC)cc3o2)cc1`: “inactive”; `COc1cc(NC(=O)Cn2nc(-c3ccc(C)c(C)c3)ccc2=O)cc(OC)c1`: “inactive”.
As for `Cc1nc2ccccn2c(=O)c1NC(=O)c1c(F)cccc1F`, the Potency result was “inactive”.
As to `COc1ccc(-n2c(SCC(N)=O)nc3c(oc4ccccc43)c2=O)cc1`, the Potency entry was “inactive”.
For `CCc1cccc(NC(=O)c2cnc(N3CCOCC3)c3ccccc23)c1`, the Potency result was “inactive”.
Then `COc1ccc(-c2noc(CSc3nc4ccc(C)cc4[nH]3)n2)cc1`, with “inactive”.
Then `O=C(NCCCO)C(=O)Nc1c2c(nn1-c1ccccc1)CSC2`, with “inactive”; and `Cc1ccc(C(=O)CC2(O)C(=O)N(CCc3ccccc3)c3ccc(Br)cc32)cc1` (stereo unspecified), with “inactive”; and `COc1cc2nc(SCC(=O)Nc3ccccc3F)n3nc(-c4ccccc4)nc3c2cc1OC`, with “inactive”.
Then `Cc1ccc(C)c(NC(=O)Cn2ccn(-c3ccc(F)cc3)c(=O)c2=O)c1`, with “inactive”; and `COc1ccc(N(CC(=O)NCCc2ccc(Cl)cc2)S(=O)(=O)c2c(C)nn(C)c2C)cc1`, with “inactive”; and `CCOc1ccc(N(CC)C(=O)c2cc3c(=O)oc4ccccc4c3s2)cc1`, with “inactive”.
Turning to `COc1ccc(C)cc1NC(=O)COCc1cc(-c2cccs2)on1`, the Potency entry is “inactive”.
Next, `CN(C)CCCn1c(-c2ccc(Cl)cc2)csc1=Nc1ccccc1`: “inactive”; `Cc1ccc(OCC(=O)Nc2ccc(OCc3cc(=O)n4c(C)csc4n3)cc2)cc1C`: “inactive”.
Next, `CCc1cccc(C)c1Nc1c(-c2ccc(N(C)C)cc2)nc2ncccn12`: 13.1 µM (active); `COc1ccc(Cl)cc1NC(=O)CSc1nc(-c2cccs2)cc(C(F)(F)F)n1`: “inactive”; `CCOc1ccccc1C(=O)NCC(c1ccc(N(C)C)cc1)N1CCCC1` (stereo unspecified): “inactive”.
Next, `Cc1ccc(Cl)cc1NC(=O)CCC(=O)N1CC(C)Sc2ccccc21` (stereo unspecified): “inactive”; `Cc1cccc(CCNC(=O)c2ccc3c(c2)nc2n3CCC(C)C2)c1` (stereo unspecified): “inactive”; `CCOc1ccccc1NC(=O)CSc1ncc(S(=O)(=O)c2ccc(C(C)(C)C)cc2)c(=O)[nH]1`: “inactive”.
Consider `CCc1ccc(C(=O)CC2(O)C(=O)N(CCc3ccccc3)c3ccc(Br)cc32)cc1` (stereo unspecified), for which the Potency result is “inactive”.
As for `Cc1nn2c(=O)cc(COC(=O)c3ccccc3NC(=O)COc3ccccc3C)nc2s1`, the Potency result was “inactive”.
With `CCOc1ccc(C2CC(=O)c3c([nH]c(C(=O)OCc4ccccc4)c3C)C2)cc1` (stereo unspecified), the Potency was 4.14 µM (active).
Then `COc1ccccc1NC(=O)CSC1=Nc2ccccc2C2=NC(CC(=O)NCc3cccs3)C(=O)N12` (stereo unspecified), with “inactive”; and `COc1ccc(CNC(=O)c2cc3cccc(OC)c3oc2=O)cc1`, with “inactive”.
Then `CCOc1cc(-c2nnc(SCC(=O)NC3CCCC3)nc2-c2ccc(OC)c(OCC)c2)ccc1OC`, with “inactive”.
Then `COc1ccc(-c2nnc(SCC(=O)Nc3ccccc3C)o2)cc1OC`, with “inactive”; and `Cc1ccc(Cn2c(CNC(=O)Cc3cccc(C)c3)nc3cccnc32)cc1`, with “inactive”.
Regarding `COc1ccc(Br)cc1CNC(=O)c1cc(=O)[nH]c2ccc(S(=O)(=O)N3CCCC3)cc12`, the Potency result was “inactive”.
Then `Cc1cc(C)c2oc(-c3cccc(NC(=O)c4cccc(F)c4)c3C)nc2c1`, with “inactive”; and `CCCCN(C)S(=O)(=O)c1ccc(C(=O)Nc2sc3c(c2C(N)=O)CC(C)(C)NC3(C)C)cc1`, with “inactive”.
Take `Cc1cc(NC(=O)c2cccc(Cl)c2)ccc1-c1cc2ccccc2oc1=O`: the Potency result is “inactive”.
Next, `CCOc1ccc(-n2c(C)nc3c(cnn3-c3ccc(C)cc3)c2=O)cc1`: “inactive”; `CCOc1cc(C2C(C(=O)Nc3ccc(OC)cc3)=C(C)Nc3nc(SC)nn32)ccc1O` (stereo unspecified): “inactive”; `CCN(CC)c1cc(NC2CCCCC2)c2c3c(onc13)-c1ccccc1C2=O`: “inactive”.
`CCOc1ccc(Nc2c(S(=O)(=O)c3ccccc3)cnc3ccccc23)cc1`: the Potency result was “inactive”.
Then `CCOc1ccc(CCNC(=O)Cn2nc(CC)n3c(cc4sc(CC)cc43)c2=O)cc1OCC`, with “inactive”; and `CCCCOc1ccc(Cn2c(=O)oc3ccc(C)cc32)cc1OC`, with “inactive”; and `CCCCOc1ccc(CN2C(=O)C(=O)c3cc(Br)cc(C)c32)cc1OC`, with 9.27 µM (active).
Then `COc1cccc(C(=O)Nc2nnc(S(=O)(=O)N3CCOCC3)s2)c1`, with “inactive”; and `O=C(Cn1c(=O)n(-c2ccc(F)cc2)c(=O)c2sc3ccccc3c21)NC1CCCC1`, with “inactive”.
Then `Cc1cccc(N2CCN(C(=O)c3ccc4c(c3)CCN4S(=O)(=O)c3ccccc3)CC2)c1C`, with “inactive”; and `COc1ccc2c(Sc3ccc(C)cc3)c(C(=O)NC(C)c3ccccc3)[nH]c2c1` (stereo unspecified), with “inactive”; and `COc1ccccc1NC(=O)c1sc2nc(C)c(C(=O)Nc3ccc(Cl)cc3)c(-c3ccc(Br)cc3)c2c1N`, with “inactive”.
With `CCc1ccc(CNCc2c(C(=O)O)n(Cc3ccc(F)cc3Cl)c3cc(OC)ccc23)cc1`, the Potency result was “inactive”.
As for `Cc1nc2c(c(C)nn2-c2ccccc2)c(C)c1CCC(=O)NCCc1ccc(Cl)cc1`, the Potency entry was “inactive”.
